About 14,000 (4.5%) of roughly 310,000 compounds showed an effect of 50% or more. Effects have a minus sign here. Many of the other results were omitted from the sample, so strong results are more common in it than they were.
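Further: peak tail current of the secondary pulse compared with the same well before compound.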

The test deals with human ether-à-go-go-related gene (hERG) potassium channel (human, UniProt Q12809). Description: primary screen, population patch clamp on CHO cells stably expressing hERG; higher = less effect of the substance.
Chain of human ether-à-go-go-related gene (hERG) potassium channel (Q12809 whole entry, looked up): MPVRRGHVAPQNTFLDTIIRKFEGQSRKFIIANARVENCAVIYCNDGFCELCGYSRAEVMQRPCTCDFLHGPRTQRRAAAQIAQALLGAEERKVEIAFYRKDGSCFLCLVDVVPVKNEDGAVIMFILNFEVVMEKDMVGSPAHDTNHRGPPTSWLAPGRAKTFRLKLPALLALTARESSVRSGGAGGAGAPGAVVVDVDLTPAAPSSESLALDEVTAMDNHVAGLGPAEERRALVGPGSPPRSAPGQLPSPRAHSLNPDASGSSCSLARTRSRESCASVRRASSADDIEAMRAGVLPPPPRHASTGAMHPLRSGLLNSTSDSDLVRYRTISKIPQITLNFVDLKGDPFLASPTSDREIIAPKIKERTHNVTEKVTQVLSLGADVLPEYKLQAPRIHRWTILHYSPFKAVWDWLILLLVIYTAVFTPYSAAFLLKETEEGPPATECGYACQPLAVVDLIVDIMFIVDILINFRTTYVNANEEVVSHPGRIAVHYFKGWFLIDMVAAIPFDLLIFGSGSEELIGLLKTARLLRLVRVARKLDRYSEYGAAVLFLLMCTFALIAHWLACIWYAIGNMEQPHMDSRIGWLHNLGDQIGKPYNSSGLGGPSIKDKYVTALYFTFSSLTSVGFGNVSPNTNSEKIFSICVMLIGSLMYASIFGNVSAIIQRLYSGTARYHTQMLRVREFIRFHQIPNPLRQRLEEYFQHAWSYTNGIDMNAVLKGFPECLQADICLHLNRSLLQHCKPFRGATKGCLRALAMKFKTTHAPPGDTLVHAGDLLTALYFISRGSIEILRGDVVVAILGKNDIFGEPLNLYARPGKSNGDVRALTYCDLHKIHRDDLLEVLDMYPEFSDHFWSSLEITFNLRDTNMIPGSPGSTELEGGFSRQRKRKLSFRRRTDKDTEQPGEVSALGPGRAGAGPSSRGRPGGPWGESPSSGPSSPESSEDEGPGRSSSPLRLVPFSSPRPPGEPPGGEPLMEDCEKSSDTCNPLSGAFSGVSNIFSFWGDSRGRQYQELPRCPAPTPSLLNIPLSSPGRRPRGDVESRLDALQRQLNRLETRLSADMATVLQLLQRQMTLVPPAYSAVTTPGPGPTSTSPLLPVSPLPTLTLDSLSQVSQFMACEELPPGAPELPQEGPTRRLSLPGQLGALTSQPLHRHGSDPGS
Turning to `O=C(O)CC1Sc2ccccc2NC1=O` (stereo not shown), the “hERG current change (%, negative = inhibition) at 10uM” value stood at -13.4%.

Consider `COc1ccc(CC(=O)NCC2CCCN(Cc3ccccc3Cl)C2)cc1` (stereo not shown), for which the “hERG current change (%, negative = inhibition) at 10uM” value was 4.3%. For `CC1(C)Cc2c(C#N)c(NCCc3ccccc3)nc(-c3ccco3)c2CO1` the value was 12.5%; for `C=CCOc1c(CNc2ccc3[nH]c(=O)[nH]c3c2)cccc1OC`, 10.1%; for `Cc1ccc(C(=O)Nc2cccc(NC(=O)c3ccc(C)cc3)n2)cc1`, 2.01%. For `Cc1csc(NC(=O)CCc2c(C)nc3cc(-c4ccc(Cl)cc4)nn3c2C)n1` the value was -2.4%; for `Cc1ccc(-c2c[n+]3c(n2-c2ccccc2)SCC3)cc1.[Br-]`, -35.8%. Regarding `CC(C)(C)NCc1cc(Cl)ccc1OCc1cccs1.Cl`, the “hERG current change (%, negative = inhibition) at 10uM” value was -32.5%. The result for `CCn1c(SCC(=O)c2cccs2)nnc1-c1ccco1` reads -2.68%; that for `Cc1ccc(C(C(=O)NC(C)(C)C)N(C(=O)c2csnn2)c2ccccc2F)o1` (stereo not shown), -9.84%.

In the case of `CCCOc1cccc(NC(=O)c2c(-c3ccccc3)noc2C)c1`, the “hERG current change (%, negative = inhibition) at 10uM” value is reported as -8.81%. The result for `CCN1CCN(c2nc(N)c([N+](=O)[O-])c(Nc3ccc(C)c(C)c3)n2)CC1` reads -6.91%; that for `O=C(Cc1csc(NC(=O)Nc2cccc(Cl)c2)n1)NCc1ccccn1`, -5.14%. The result for `Cc1ccc(F)cc1NC(=O)CN1C(=O)NC2(CCCc3ccccc32)C1=O` (stereo not shown) reads -1.5%; that for `Cc1nn(C(C)C(=O)N2CCc3ccccc32)c(C)c1[N+](=O)[O-]` (stereo not shown), 10%; that for `O=C(NCc1ccc(F)cc1)c1cccnc1C(=O)O`, 13.5%. The result for `CCOC(=O)N1CCN(C(=O)COc2cccc3c2CCN(Cc2ccc(F)cc2)C3=O)CC1` reads -61%; that for `CN(CC(=O)Nc1cccc(F)c1)C(=O)/C=C/c1ccc(Br)s1`, 13.2%. Take `COC(=O)COc1ccc(S(=O)(=O)N2CCN(c3ccccc3F)CC2)cc1`: the “hERG current change (%, negative = inhibition) at 10uM” value is -3.27%. For `CCOC(=O)c1c(C)n(C)c2ccc(OCC(O)CN3CCCCCC3)cc12.Cl` (stereo not shown) the value was -18.4%. For `CC(=O)N1CCN(CC(=O)Nc2cccc(S(=O)(=O)N3CCCCCC3)c2)CC1` the value was -23.3%; for `CCOc1ccc(CCNC(=O)Cn2c(-c3nonc3N)nc3ccccc32)cc1OCC`, -3.72%. For `CN(CCc1nc2ccc(Cl)cc2[nH]1)Cc1nc(CC2CC2)no1`, the “hERG current change (%, negative = inhibition) at 10uM” value is given as -50.8%. The result for `Cc1ccc(CN2CCN(Cc3cn(C)nc3C)CC2CCO)o1` (stereo not shown) reads 12.4%; that for `Cc1cc(N2CCOCC2)nc2ccc(NC(=S)NCc3ccc4c(c3)OCO4)cc12`, -68.5%. Regarding `CC/C=C/C(=O)N1CC2(CC(c3cccc(NC(=O)CC)c3)=NO2)C[C@H]1C(N)=O` (stereo partly shown), the “hERG current change (%, negative = inhibition) at 10uM” value worked out at 13.6%. Turning to `C=CCn1c(SCC(=O)Nc2ccc(N3CCOCC3)cc2)nnc1-c1ccco1`, the “hERG current change (%, negative = inhibition) at 10uM” value is listed as 2.29%. For `O=C(O)Cn1c(=O)n(Cc2ccccc2)c2ccccc21` the value was 23.4%; for `COCCN(C)Cc1nc(C(c2ccccc2)c2ccccc2)no1`, 3.28%. For `OC(COc1cccc2ccccc12)CN1CCN(c2cccc(Cl)c2)CC1` (stereo not shown) the value was 1.82%; for `Cc1ccccc1NC1=CC(=O)CC(C)(C)C1`, -0.789%; for `CC(C)CN1CCN(Cc2ccc(F)cc2Cl)CC1CCO` (stereo not shown), -34.4%. For `CCN(CC)CCNC(=O)c1[nH]c2ccc(OCc3ccccc3)cc2c1C` the value was -74.6%; for `Fc1cccc(CSc2ccc3nnc(-c4cccnc4)n3n2)c1`, -69%. On to `COC(=O)c1cc(C(=O)N2CCN(c3cccc(Cl)c3)CC2)cc([N+](=O)[O-])c1`, for which the “hERG current change (%, negative = inhibition) at 10uM” value is recorded as -59%. With `CCCCCNc1nc(N2CCCC2)c2c(c1C#N)CCN(C)C2`, the “hERG current change (%, negative = inhibition) at 10uM” value was -72.8%.

Turning to `CC(=O)c1c(C)oc2ccc(OCc3ccccc3)cc12`, the “hERG current change (%, negative = inhibition) at 10uM” value came to 0.181%. The result for `CCOC(=O)N1CCC(NC(=O)C2CCCN(C(=O)N3CCOc4ccccc43)C2)CC1` (stereo not shown) reads 3.21%; that for `CC1=NN(C(N)=S)C(=O)C1N=Nc1ccccc1Cl` (stereo not shown), 20.2%. For the compound `Cc1ccc(N2CN(CCC3=CCCCC3)CNC2=S)cc1`, the “hERG current change (%, negative = inhibition) at 10uM” value is given as 18%. For `CCOC(=O)c1ccc(NC(=O)COc2cc3oc(=O)c(CC(C)O)c(C)c3cc2Cl)cc1` (stereo not shown), the “hERG current change (%, negative = inhibition) at 10uM” value was 13.7%. The result for `O=C(c1ccccc1)c1cc([N+](=O)[O-])ccc1N1CCCC1` reads -12%; that for `O=[N+]([O-])c1cccc2c(N3CCOCC3)ccnc12`, -17.6%; that for `Cc1ccc(C)c(N/C(N)=N/c2nc(C)cc(C)n2)c1`, -34.2%. As to `O=C(O)C(=O)O.c1ccc(-c2ccccc2OCCN2CCCCC2)cc1`, the “hERG current change (%, negative = inhibition) at 10uM” value is recorded as -45.9%. For `CCCN1C2CCCC1CC(NC(=O)c1cccc(Cl)c1)C2` (stereo not shown) the value was -38.9%; for `CCOc1ccc(S(=O)(=O)N2CCCCC2)cc1NS(=O)(=O)c1cccs1`, 4.67%. For `N#Cc1cc([N+](=O)[O-])ccc1N1CCCC1` the value was -38%; for `CN(C(=O)c1ccnn1C)C1CCCN(Cc2ccccc2F)C1` (stereo not shown), 15.2%. The result for `O=C(CN1c2ccccc2Sc2ccccc21)NNC(=O)Nc1cccc(Cl)c1` reads 2.84%; that for `CCn1cc(CN2CCC(n3nccc3NC(=O)c3ccccc3C)CC2)c(C)n1`, -37.9%; that for `Cc1cc(C(=O)COC(=O)CN(C)S(=O)(=O)c2ccc(Cl)cc2)c(C)n1CC1CCCO1` (stereo not shown), -55.2%. Regarding `CCOC(=O)c1cnc2ccccc2c1Nc1ccc(C(=O)O)cc1.Cl`, the “hERG current change (%, negative = inhibition) at 10uM” value was 17.9%. With `COc1ccc(-c2csc(-c3cc4ccccc4oc3=N)n2)cc1`, the “hERG current change (%, negative = inhibition) at 10uM” value was -4.44%. On to `O=C(COc1ccccc1)NC1CCN(Cc2ccccc2)CC1`, for which the “hERG current change (%, negative = inhibition) at 10uM” value is recorded as -50.4%. For `CC(=O)N1N=C(c2ccc(Cl)cc2)CC1c1ccc([N+](=O)[O-])cc1` (stereo not shown) the value was 11.8%; for `CN(Cc1nc(-c2ccncc2)no1)S(=O)(=O)c1ccccc1`, 3.91%; for `CCn1c(CCNC(=O)c2cccs2)nnc1SCC(=O)Nc1nc(-c2ccccc2)cs1`, -52%.

As to `Cl.O=C(CCN1CCCCCC1)Nc1cccc(F)c1`, the “hERG current change (%, negative = inhibition) at 10uM” value was -23.6%. The result for `NNC(=O)c1ccc(Cn2cc(Br)cn2)cc1` reads -2.07%; that for `Cc1cc(C)c2nc(C)cc(Nc3ccc(C(=O)N(C)C)cc3)c2c1`, -28.1%. The result for `CCOc1ccc(Cn2c3ccc(OC)cc3c3nc4ccccc4nc32)cc1` reads 15.4%; that for `O=C(c1ccc(Cl)cc1Cl)N1CCC(c2nc3c(nnn3Cc3ccco3)c(=O)[nH]2)CC1`, -69%; that for `Cc1ccc(N2CC(C(=O)Nc3ccccc3C(=O)NC3CCCCC3)CC2=O)cc1` (stereo not shown), -5.81%. The result for `O=C1CC2(CCN(C(=O)c3ccc(F)cc3)CC2)Oc2ccccc21` reads -76%; that for `CCNC(=O)c1ccc2c(c1)C1C3CCC(C3)C1C(c1ccccc1)N2` (stereo not shown), -5.8%; that for `COCCCn1c(C(=O)N2CCOCC2)cc2c(=O)n3cccc(C)c3nc21`, -11.4%.

Turning to `CCCCCCCn1c(=O)c(C(=O)OC)c(N)c2ccccc21`, the “hERG current change (%, negative = inhibition) at 10uM” value is recorded as -9%.

In the case of `Cc1ccc(NC(=O)C2CCN(S(C)(=O)=O)CC2)cc1C`, the “hERG current change (%, negative = inhibition) at 10uM” value was determined as 3.29%.

In the case of `O=C(CN1CCN(Cc2ccc(Cl)cc2)CC1)N/N=C/c1cccc(F)c1`, the “hERG current change (%, negative = inhibition) at 10uM” value is -69.2%.

With `Cc1nc2ccccc2c(C)c1CC(=O)N(C)CC(=O)Nc1cccc(F)c1`, the “hERG current change (%, negative = inhibition) at 10uM” value is -55.9%.

On to `Cc1c2c(nc3ccccc13)CC(C)(C)CC2=O.Cl`, for which the “hERG current change (%, negative = inhibition) at 10uM” value is listed as 0.994%. For `COc1nc(-c2ccccc2)c2c(c1C#N)CC(C)(C)OC2` the value was -11.2%; for `O=C(Nc1ccccc1)c1ccc(CN2CCC(Cc3ccccc3)CC2)cc1`, 14.7%. For `CCN(CCCNC(=O)Cn1ncc2c([nH]c3ccccc32)c1=O)Cc1ccccc1` the value was -67%; for `CCOC(=O)C1SC2(C(F)(F)C(F)F)CC1(O)c1c(c(OC)c3occc3c1OC)O2` (stereo not shown), -3.47%; for `O=C(O)CC[N+](=O)[O-]`, 15.3%. For `O=C(CCN1CCN(c2ccc(F)cc2)CC1)Nc1ccccc1F` the value was -43%. Regarding `COc1cccc(CC2(CO)CCCN(Cc3ccc(CN4CCCCC4)s3)C2)c1` (stereo not shown), the “hERG current change (%, negative = inhibition) at 10uM” value amounted to -22.1%. The result for `CCN1CCN(Cc2cc(=O)oc3ccc(C)cc23)CC1` reads -3.04%; that for `CN1CCN(c2nc3ccccn3c(=O)c2/C=C(\C#N)S(=O)(=O)c2ccc(Cl)cc2)CC1`, -51.9%. The result for `C=CCc1ccc(OCCCCNC2CCCC2)c(OC)c1.O=C(O)C(=O)O` reads -39.9%; that for `COc1ccc(CN2CCN(Cc3cccn3-c3ncccn3)CC2CCO)c(C)c1C` (stereo not shown), -81.6%; that for `Cc1occc1C(=O)N1CCN(C(=O)C2CCCO2)CC1` (stereo not shown), -12.2%. As for `CN(C)C(CNC(=O)CCCN1C(=O)c2cccc3cccc(c23)C1=O)c1ccccc1` (stereo not shown), the “hERG current change (%, negative = inhibition) at 10uM” value was -46.2%.

On to `COCCNS(=O)(=O)c1ccc(SC)cc1`, for which the “hERG current change (%, negative = inhibition) at 10uM” value is on record as 10.2%. The result for `CN(C(=S)Nc1ccc(Oc2ccccc2)cc1)c1ccc(O)cc1` reads -6.93%; that for `CC#CC[N+](C)(C)CCCCCCCCCC.[Br-]`, -48.8%; that for `CCN(CC)C(=O)CC(c1ccc2c(c1)OCO2)c1c(O)cc(OC)cc1OC` (stereo not shown), -2.77%. In the case of `OC(COCc1ccc(Cl)cc1)CN1CCN(CC(O)COCc2ccc(Cl)cc2)CC1` (stereo not shown), the “hERG current change (%, negative = inhibition) at 10uM” value is recorded as -75.2%. The result for `O=C(Nc1cccc(Cl)c1N1CCOCC1)c1cc([N+](=O)[O-])ccc1N1CCOCC1` reads -21.1%; that for `Cc1ccc(NC(=O)C2CCN(S(=O)(=O)c3cccs3)CC2)cc1C`, -31.1%.

In the case of `CCCCCCCNC(=O)C1(CC2CC(c3cccc(Br)c3)=NO2)CCN(C(=O)OC(C)(C)C)CC1` (stereo not shown), the “hERG current change (%, negative = inhibition) at 10uM” value is on record as 3.88%. The result for `O=C(NC1CC2CCCC(C1)N2Cc1ccccc1)c1cccc(Cl)c1` (stereo not shown) reads -57.9%.

With `N#C/C(=C\c1cn(Cc2ccccc2)c2ccccc12)C(=O)NCc1ccco1`, the “hERG current change (%, negative = inhibition) at 10uM” value is 12.5%. On to `O=C1Nc2ccccc2/C1=C/c1cnc(-c2ccccc2)[nH]1`, for which the “hERG current change (%, negative = inhibition) at 10uM” value is given as 26.2%.

In the case of `CC(C)c1nnc(NC(=O)c2cc3ccccc3o2)s1`, the “hERG current change (%, negative = inhibition) at 10uM” value was 11.1%.

Values taken from paper PMC4336329 (PLoS ONE, 2015).
